Among all 52,000 compounds or so, about 1,700 (3.3%) were called active. This is one part of a sample in which actives are shown more often than they occur. Rule as the data show it: active = survival mostly below about 52% (no sharp cut-off); inactive = mostly above about 56%.

The test deals with Wild type. Nature of the test: growth inhibition of S. aureus wild type versus tarO mutant, primary screen, teichoic acid synthesis inhibitors, RN4220, OD600 (AID 463173). Conditions: S. aureus RN4220 wild type/DeltatarO growth, OD600, 18 h, active compounds read low, screened at 18.75 µg/mL (by protocol).
In the case of `O=C(CSc1nnc(-c2ccc(Br)cc2)n1-c1ccccc1)c1ccccc1`, the survival was 97% (inactive). Under `COc1ccc(C(=O)Nc2ccc3nc(N4CCC(C)CC4)cc(C)c3c2)cc1` stands 86% (inactive). As to `CC(C)Oc1ccc(CNC(=O)c2ccccc2NC(=O)c2nsc3ccccc23)cc1`, the survival was 124% (inactive). On to `Cc1cccc(Cn2nnc3c(=O)[nH]c(C4CCN(C(=O)c5ccc(F)cc5)CC4)nc32)c1`, for which the survival is 29% (inactive). Under `CC(C)=CCc1c(O)cc(O)c2c1OC(c1ccccc1)CC2=O` (configuration not stated) stands 1% (active). The value for `Cc1ccc2c(c1)cc1c(=O)n(Cc3ccc(Cl)cc3)nc(C)n12` was 97% (inactive); that for `O=c1[nH]c(SCc2cccc(Cl)c2)nc2c1CCC2` was 91% (inactive); that for `Nc1nonc1-c1nc2ccccc2n1Cc1ccc(Br)cc1` was 93% (inactive). On to `CCOc1ccc(NC(=O)Cn2nnc(C(=O)NCc3cccs3)c2N)cc1`, for which the survival was 97% (inactive). Under `Cc1cc(C)c(Cn2c(C(O)c3ccccc3)nc3ccccc32)c(C)c1` (configuration not stated) stands 11% (active); under `O=C(Cc1ccc(F)cc1)NC1CC(=O)N(c2ccccc2)C1` (configuration not stated), 72% (inactive).

Consider `O=C(NCCCO)c1cc2sc3ccccc3c2s1`, for which the survival is 103% (inactive).

For the compound `Cc1ccccc1CN1c2ccccc2S(=O)(=O)c2ccccc21`, the survival was 73% (inactive). Under `CCOc1cc(C2CC(=O)Nc3c2c(C)nn3-c2nc(C)cc(C)n2)ccc1O` (configuration not stated) stands 83% (inactive); under `CC(=O)c1cccc(NC(=O)Cn2c(SCC(=O)Nc3ccc(F)cc3)nc3ccccc32)c1`, -3% (active); under `Cc1cccc(-c2cc3nc(-c4ccccc4)cc(=O)n3[nH]2)c1`, 93% (inactive). The value for `COc1ccc(-n2nc3cc(C)c(NC(=O)COc4cccc(C)c4)cc3n2)cc1` was 78% (inactive); that for `CC1CCCCN1CCCNC(=O)c1[nH]c2ccccc2c1Sc1ccc(Cl)cc1` (configuration not stated) was -1% (active). `CCOC(=O)c1c(NC(=O)CS(=O)(=O)c2ccc(C)cc2)sc2c1CCC(C)C2` (configuration not stated): the survival is 73% (inactive).

As to `CC1CC(C)N(C(=O)c2cc(-c3ccccc3)on2)C(C)C1` (configuration not stated), the survival is 129% (inactive). Turning to `Cn1cnc(S(=O)(=O)N2CCC(C(=O)NCc3ccccc3Cl)CC2)c1`, the survival is 128% (inactive). For the compound `COc1cc(OC)cc(C(=O)N2CCN(C(=O)COc3ccccc3)CC2)c1`, the survival is 64% (inactive). Regarding `CCOc1ccc(NC(=O)c2ccc(NC(=O)N3CCSc4ncccc43)cc2)cc1`, the survival is 64% (inactive). The value for `CCCN1CCN(CC2=C(C(=O)OCC)C(c3ccc(OC(C)C)cc3)NC(=O)N2)CC1` (configuration not stated) was 72% (inactive); that for `COc1ccc(-c2nc3ccccc3o2)cc1NC(=O)CSc1ccc(Cl)cc1` was 73% (inactive).

`CCC(C)NC(=O)C1CCN(S(=O)(=O)c2ccc3c(ccn3CC)c2)CC1` (configuration not stated): the survival is 0% (active). Take `CSc1ncc(C(=O)NCc2ccccc2)c(-c2ccccc2)n1`: the survival was 10% (active). Under `COc1cccc(OC)c1C(=O)Nc1cccc(-c2cn3ccsc3n2)c1` stands 72% (inactive); under `Cc1cc(C)c2c(c1)NC(=O)C2(O)c1c[nH]c2ccccc12` (configuration not stated), 97% (inactive). On to `O=C(Nc1c(C(=O)N2CCN(c3ccccc3F)CC2)oc2ccccc12)c1ccco1`, for which the survival was 69% (inactive). Under `O=C(NCCc1csc2nc(-c3ccc(F)cc3)nn12)c1ccco1` stands 126% (inactive); under `CN=C1SC(CC(=O)NC(N)=O)C(=O)N1C` (configuration not stated), 92% (inactive); under `CCOC(=O)c1ccccc1NC(=O)NCc1cccn1Cc1ccc(F)cc1`, 84% (inactive). For the compound `CNC(=O)N(O)C1N(c2ccccc2)C(=S)SC1(C)C` (configuration not stated), the survival was 109% (inactive). As to `Cc1ccc(-n2c(SCC(=O)NCc3ccccc3)nc3n[nH]c(C)c3c2=N)cc1Cl`, the survival was -6% (active). As to `COc1ccc(Nc2nc(N)nc(CSc3nc4cc(OC)ccc4s3)n2)cc1`, the survival is 8% (active). As to `CCc1nc(C)cn1S(=O)(=O)c1ccc(Cl)c(Cl)c1OC`, the survival is 77% (inactive). The value for `c1ccc(C(c2ccccc2)N2CCN(Cc3nnnn3Cc3ccc4c(c3)OCO4)CC2)cc1` was 105% (inactive); that for `CC(=O)Nc1ccc(NC(=O)CSc2nccn2Cc2ccc3c(c2)OCO3)cc1` was 72% (inactive). Take `COc1ccc(CCNC(=O)c2cc(=O)[nH]c3ccc(S(=O)(=O)N4CCCCC4C)cc23)cc1OC` (configuration not stated): the survival is 127% (inactive).

Turning to `CCN(c1ccccc1)S(=O)(=O)c1ccc(NC(=O)c2nc(SC(C)C)ncc2Cl)cc1`, the survival was 81% (inactive). The value for `CC(C)NC(=O)C1CCCN(c2ncnc3c2nc2n3CCCCC2)C1` (configuration not stated) was 73% (inactive). Under `O=c1c2[nH]c3ccccc3c2nc(SCc2cccc(F)c2)n1-c1ccccc1` stands 53% (inactive); under `CCc1cccc2c(-c3ccccc3)nc(SCC(=O)Nc3ccccc3)nc12`, 88% (inactive); under `Cc1nn(C(=O)COc2ccccc2)c(C)c1Sc1ccccc1`, 94% (inactive). The value for `CCOC(=O)c1c(NC(=O)CCCOc2ccccc2C)sc2c1CCC(C)C2` (configuration not stated) was 6% (active). With `Cn1cc(S(=O)(=O)N2CCCCC2)cc1C(=O)NCc1ccc(Cl)cc1`, the survival is 88% (inactive).

Consider `COc1ccc(S(=O)(=O)Nc2cccc(-c3ccc(N4CCCCCC4)nn3)c2)cc1F`, for which the survival was 71% (inactive).

In the case of `COc1cccc(-n2c(=O)c3c4c(sc3n(Cc3ccccc3C#N)c2=O)CCCC4)c1`, the survival is 80% (inactive). Under `CC1CCCCN1CCCNC(=O)Cn1ncc2c3ccccc3n(Cc3ccccc3F)c2c1=O` (configuration not stated) stands 90% (inactive). The value for `CCCCN1C(C(=O)c2ccccc2)=C(OC(C)=O)c2ccccc2S1(=O)=O` was -2% (active); that for `Cc1cccc(NC(=O)CC2C(=O)OCCN2Cc2ccccc2)c1` (configuration not stated) was 137% (inactive); that for `CC1CCN(C(=O)CSc2nc(-c3ccc(F)cc3)cc(C(F)(F)F)n2)CC1` was 11% (active). Under `CCS(=O)(=O)NCC(c1ccco1)N1CCN(c2ccccc2)CC1` (configuration not stated) stands 89% (inactive).

As to `Cc1cccc(Nc2nnc(-c3ccc(C)c(S(=O)(=O)N4CCN(C)CC4)c3)c3ccccc23)c1`, the survival was 147% (inactive).

Regarding `CN(C)c1cc(Nc2ccc(Cl)cc2)c2c3c(onc13)-c1ccccc1C2=O`, the survival is 96% (inactive).

Regarding `CC1CCN(C(=O)Cn2c(SCC(=O)Nc3ccc(F)cc3)nc3ccccc32)CC1`, the survival is 70% (inactive). Under `CCN1c2ccccc2-c2nc(SCC(=O)NCc3ccc(C)cc3)ncc2S1(=O)=O` stands 79% (inactive). Regarding `Cc1ccccc1Nc1c(-c2cccc(Cl)c2)nc2ncccn12`, the survival is 83% (inactive). For the compound `COc1ccc(-c2cc(C(F)(F)F)nc(SCC(=O)NCCc3ccccc3)n2)cc1`, the survival is 140% (inactive). `COc1cccc(-c2noc(COc3cccc(C)c3C)n2)c1`: the survival is 85% (inactive). The value for `CCN(Cc1ccccc1)S(=O)(=O)c1ccc(F)c(C(=O)Nc2ccc(C(C)C)cc2)c1` was 95% (inactive); that for `COc1ccccc1NC(=O)CSC1=Nc2ccccc2N=C(c2ccc(F)cc2)C1` was 71% (inactive); that for `COc1ccc(-c2noc(N3CCN(c4cccc(Cl)c4)CC3)n2)cc1OC` was 73% (inactive).

Take `Cc1ccc(S(=O)(=O)Nc2cccc(-c3ccc(N4CCC(C)CC4)nn3)c2)s1`: the survival was -3% (active). As for `Cc1cc(OCCn2c(CCNC(=O)C3CCCCC3)nc3ccccc32)ccc1Cl`, the survival was 67% (inactive).

For `CCOc1ccc(CNC(=O)C2CCN(S(=O)(=O)N3CCC(C)CC3)CC2)cc1OC`, the survival was 84% (inactive). With `Cc1cc(Cl)ccc1NC(=O)C1CCCN(c2nnc(C)c3c(C)n(-c4ccccc4)nc23)C1` (configuration not stated), the survival is 70% (inactive). With `O=C(COCc1cc(-c2cccs2)on1)N1CCN(c2cccc(Cl)c2)CC1`, the survival was 10% (active).

`CC(=O)N1c2c(cc(Br)cc2S(=O)(=O)Nc2ccc(OC(F)(F)F)cc2)CC1C` (configuration not stated): the survival was 105% (inactive).

As to `COc1ccc(NC(=O)c2c(NCc3cccs3)sc3c2CCCC3)cc1`, the survival was 80% (inactive). The value for `COc1ccc(S(=O)(=O)NCCc2cn3ccsc3n2)cc1OC` was -3% (active). The value for `Cc1ccc2nc(-c3c[nH]c4ccccc34)c(Nc3ccc(F)cc3)n2c1` was 72% (inactive); that for `CCCCOc1ccc(Cn2c(=O)sc3ccccc32)cc1` was -4% (active); that for `Cc1ccc(NCc2cccn2-c2nnc(N3CCC(C(=O)NC(C)C)CC3)s2)cc1` was 121% (inactive). `Cc1cccn2c(Nc3ccccc3)c(-c3cccs3)nc12`: the survival is 85% (inactive). As to `CCc1ccccc1NS(=O)(=O)c1ccc2[nH]cc(C(=O)N3CCCCC3)c(=O)c2c1`, the survival was 127% (inactive).

As for `O=C(CCSCc1cccc(Cl)c1)NCCc1ccc(Cl)cc1`, the survival was 67% (inactive). Consider `Cc1noc(-c2ccc(-c3noc(-c4ccc(F)cc4)n3)cc2)n1`, for which the survival was 64% (inactive). The value for `CCOC(=O)Cn1c(=O)n(-c2ccccc2OC)c2nc(-c3cccc(F)c3)nc(C(N)=O)c21` was 57% (inactive); that for `Cc1cccc(N2CCN(C(=O)c3cnn(-c4ccc(F)cc4F)c3C3CCN(C(=O)OC(C)(C)C)CC3)CC2)c1C` was 99% (inactive); that for `CCc1ccc(NC(=O)c2ccc(F)c(S(=O)(=O)NC3CCCCCC3)c2)cc1` was -4% (active). The value for `COc1ccc(OC)c(CNCc2c(C(=O)O)n(Cc3ccccc3)c3cc(OC)ccc23)c1` was 84% (inactive); that for `CCOC(=O)c1c(C)[nH]c(C)c1S(=O)(=O)N1CCC(C(=O)Nc2ccc(C)c(Cl)c2)CC1` was 63% (inactive).

Consider `CCc1ccc(Cn2c(CNS(=O)(=O)c3ccc(Cl)s3)nc3cccnc32)cc1`, for which the survival was 53% (inactive).

Consider `CC(C)CCNC(=O)C(=O)Nc1c2c(nn1-c1ccccc1)CS(=O)(=O)C2`, for which the survival is 90% (inactive). Under `Cc1cc(C)c(-c2n[nH]c3c2C(c2ccccc2F)N(Cc2ccco2)C3=O)c(O)c1` (configuration not stated) stands 8% (active); under `O=C(NCc1ccccc1Cl)c1ccc(Cn2c(SCc3ccccc3)nc3cccnc32)cc1`, 68% (inactive); under `Cc1ccc2c(c1)-c1cc(C)nn1C(c1cc(Br)ccc1O)N2` (configuration not stated), 131% (inactive). Under `COC(=O)c1cccc(S(=O)(=O)N2CCC(NC(=O)Nc3cccc(F)c3)CC2)c1` stands 110% (inactive); under `COc1cc(C2c3c(oc4ccccc4c3=O)C(=O)N2c2nncs2)cc(OC)c1OC` (configuration not stated), 76% (inactive); under `CCOc1ccc(OCC)c(NC(=O)c2csc3c2CCCC3)c1`, -1% (active).

The values are drawn from PubChem BioAssay AID463173 (ICCB-Longwood Screening Facility, Harvard Medical School, 2010).
